This is an account of results in PubChem BioAssay.

The assay is described as follows: small-molecule microarray binders of probe aShh, primary screen, biochemical, biotinylated probe, 635/667 nm fluorescence (AID 1114).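 Further: probe is biotin-labelled aShh protein from a stem cell growth factor screen; measures binding of labelled protein to compounds printed on the slide; score merges feature fluorescence at 667 nm with signal-to-noise.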 The following applies: higher = more signal.
Turning to `C=C1C(=O)C=C2CN(C(=O)c3ccccc3)[C@@](Cc3ccc(OC)cc3)(C(=O)OC)[C@@H]12`, the composite z-score turned out to be 0.232.
For `COC(=O)[C@@]1(Cc2ccc(F)cc2)[C@H]2c3cc(C(=O)N(C)C)n(C)c3C[C@H]2CN1C(=O)c1ccccc1` the value was 0.705; for `COCCCNC(=O)[C@@]1(CCS(=O)(=O)c2ccccc2)COC(c2ccc(OCCCO)cc2)=N1`, 0.363; for `CO[C@H]1O[C@H](CO)[C@@H](OC(=O)Nc2ccc3c(c2)OCO3)[C@H](OC(=O)Nc2ccccc2-c2ccccc2)[C@H]1OC(=O)Nc1ccccc1-c1ccccc1`, -0.273.
The compound `NC(=O)N1C(=O)C2C(C1=O)C1C=C(CCCO)C2C(C2CC2)N1Cc1sc2ccccc2c1Cl` (stereo unspecified) had a composite z-score of 0.138.
For `C=CC[C@@]1(C(=O)OC)N=C(c2ccc(OCCCO)cc2)O[C@@H]1c1ccccc1N=[N+]=[N-]` the value was 0.313; for `C=CCC(OC(C)=O)[C@@H]1[C@@H](N(Cc2ccc(-c3ccccc3)cc2)C(=O)c2cccc3ccccc23)c2cc(OCCCO)ccc2N1C(=O)Cc1ccc(OC)cc1` (stereo partly specified), -0.0293.
For `CCOc1cc(C(O)C2C=CC3C(=O)N(c4ccccc4)C(=O)C3N2Nc2ccccc2F)ccc1O` (stereo unspecified) the value was 0.536; for `C=CCC(OC(C)=O)[C@@H]1[C@@H](N(Cc2cc3ccccc3o2)C(=O)c2cccc3ccccc23)c2cc(OCCCO)ccc2N1C(=O)c1ccc2ccccc2n1` (stereo partly specified), -0.0813.
For `COc1ccc(C(O)C2C=CC3C(=O)N(C)C(=O)C3N2N(c2ccccc2)c2ccccc2)cc1` (stereo unspecified) the value was -0.0843; for `O=C1O[C@@H](c2ccccc2)[C@@H](c2ccccc2)N2[C@@H](c3ccc(OCCO)cc3)[C@]3(C(=O)Nc4ccc(C#CC5(O)CCCCCC5)cc43)[C@@H](C(=O)Nc3nc4ccccc4s3)[C@H]12`, 0.156; for `COCCOC(=O)N1C(=O)[C@@]2(c3cc(C#CCCO)ccc31)[C@H](C(N)=O)[C@H]1C(=O)O[C@H](c3ccccc3)[C@H](c3ccccc3)N1[C@@H]2c1ccccc1OCCO`, -0.0165.
For the compound `CC1CC/C=C\[C@H]2OC34C=CCN(C(C)(C)C)C(=O)[C@H]3N(CCCO)C(=O)[C@@H]4C2C(=O)O1` (stereo partly specified), the composite z-score was 0.0278.
For `COc1ccc([Si](C)(C)[C@H]2[C@H](CC(=O)N3Cc4ccccc4C[C@H]3CO)O[C@@]3(C(=O)N(C)c4ccccc43)[C@@H]2C)cc1` the value was -0.0146; for `Cc1ccc(S[C@]2(C(=O)NCCCN(C)C)CC(=O)N(C3Cc4ccccc4C3)[C@@H]2c2ccc(CO)cc2I)cc1`, 0.207; for `O=C1O[C@H](c2ccccc2)[C@H](c2ccccc2)N2[C@H]1[C@@H](C(=O)N1CCN(c3ncccn3)CC1)[C@]1(C(=O)Nc3ccc(C#CCCO)cc31)[C@H]2c1ccc(O)cc1`, 0.0684.
The value for `[N-]=[N+]=Nc1ccccc1C[C@]1(C(=O)N2CCOCC2)N=C(c2ccc(OCCCO)cc2)O[C@H]1c1ccccc1N=[N+]=[N-]` was 0.275.
For `COc1ccc(C(=O)Nc2ccc(CN3C(=O)[C@@]4(O[C@@H](CCn5cc(CCO)nn5)[C@H]([Si](C)(C)c5ccc(OC)cc5)[C@H]4C)c4ccccc43)cc2)cc1` the value was -0.0146.
`NC(=O)NCC#Cc1ccc2c(c1)[C@]1(C(=O)N2)[C@H](c2ccc(OCCO)cc2)N2[C@H](c3ccccc3)[C@H](c3ccccc3)OC(=O)[C@H]2[C@@H]1C(=O)NC[C@H](O)c1ccccc1` returned a composite z-score of -0.367.
For `O=C1[C@H]2C=C(I)[C@H](C[C@@H]2c2ccccc2)[C@@]12CO2` the value was -0.117; for `CC(C)NC(=O)[C@@H]1c2ccccc2C(=O)N(Cc2ccc(OC(F)(F)F)cc2)[C@H]1c1ccc(CO)cc1`, 0.637; for `COc1ccc([Si](C)(C)[C@H]2[C@H](CC(=O)N3Cc4ccccc4C[C@H]3CO)O[C@@]3(C(=O)N(c4ccccc4)c4ccccc43)[C@@H]2C)cc1`, -0.0119.
The value for `CC(C)(C)N1CC=CC23O[C@@H]4/C=C\CCCOC(=O)C4[C@H]2C(=O)N(CCCO)[C@@H]3C1=O` (stereo partly specified) was -0.0192; that for `O=C1C2C=CC(C(O)c3ccc([N+](=O)[O-])cc3)N(Nc3ccccc3F)C2C(=O)N1c1ccccc1` (stereo unspecified) was 0.0442.
Compound `COc1ccccc1CN1C(=O)c2ccccc2[C@](Cc2ccccc2I)(C(=O)NCC(C)C)[C@@H]1c1ccc(CO)cc1` gave a composite z-score of -0.0243.
As to `C=C(CCCC)/C(=C/C[C@H](OC(=O)c1ccncc1)c1ccc(OCCO)cc1)c1cnc2ccccc2c1`, the composite z-score is -0.0146.
For `CCCC[C@H]1C[C@@H]1[C@@H]1N(C(C)=O)[C@H](c2cccc(OC)c2)CC12CC2` the value was 0.0278; for `O=C1O[C@H](Cc2ccccc2)[C@@H]2[C@H]3C=CCCC=C3CN2[C@H]1Cc1ccc(O)cc1`, 0.207; for `COCCOC(=O)N1C(=O)[C@@]2(c3cc(C#CCC(C(=O)OC)C(=O)OC)ccc31)[C@H](C(=O)Nc1nc3ccccc3s1)[C@H]1C(=O)O[C@H](c3ccccc3)[C@H](c3ccccc3)N1[C@@H]2c1ccc(OCCO)cc1`, 0.0043.
For `CCCCCCc1nc(Cc2cc(OC)c(OC)c(OC)c2)cc2c1[Si](C(C)C)(C(C)C)O[C@H]2c1ccccc1` the value was 0.235; for `COC(=O)c1cccc([C@H]2OC(=CC(=O)OC(C)C)C[C@@H](c3cccc(C(=O)OC)c3)O2)c1`, 0.156.
`C=CC[C@]1(C(=O)NCC(O)CO)COC(c2ccc(OCCCO)cc2)=N1` (stereo partly specified) had a composite z-score of 1.01.
The value for `COC(=O)[C@@]1(Cc2ccccc2)[C@H]2c3cc(C(=O)N(C)C)n(Cc4ccc(C(F)(F)F)nc4)c3C[C@H]2CN1C(=O)c1ccccc1` was 0.941; that for `CCCNC(=O)[C@@]1(c2ccc([N+](=O)[O-])cc2)CC(=O)N(C(C)C)[C@@H]1c1ccc(CO)cc1` was -0.138.
`C[C@@H]1NC(=O)C([C@@H](C)OCc2ccccc2)NC(=O)[C@@]23C(=O)N[C@@H](Cc4ccccc4)C2[C@H](C)[C@@]2(C)O[C@H]2C3/C=C/C/C=C\CNC1=O` (stereo partly specified) came in with a composite z-score of 0.299.
The value for `CCOC(=O)C1=C[C@@H](C(C)(C)C)N(S(=O)(=O)c2ccc(C)cc2)[C@H]1c1ccc(C#N)cc1` was -0.154.
